“And” between values parts separate entries of the source, which are not always exact repeats. Identical values can stand only once. Results filed as inconclusive are left out. Values without a mark were called inactive. The source made the active and inactive calls. Calls come from the whole dose curve; as a rule, active = well fitted cell-killing curve with a large enough effect in the repeat runs; inconclusive = weak or mixed curves, or effect the other way; inactive = flat fitted curve, though single readings scatter.
test: qHTS RealTime-Glo MT Cell Viability Assay in HEK293 cells - 8 hour (AID 1224887); settings: RealTime-Glo luminescence; series mostly up to 76.8 µM; activity change, negative = cytotoxicity: at the top concentration; note: nearly all actives have a fitted effect of over 50% in size; for activity change, negative = cytotoxicity: top concentration of the series differs between compounds
Text: U.S. Tox21 Program National Center for Advancing Translational Sciences [NCATS] NIH Chemical Genomics Center [NCGC] U.S. Environmental Protection Agency [EPA] National Institutes of Environmental Health Sciences [NIEHS] National Toxicology Program [NTP] U.S. Food and Drug Administration [FDA] Tox21 Assay Overview: Measure of cell viability is critical in the cell-base assay. Analysis of cell viability is necessary for the characterization of cell responses to cytotoxic drugs and environmental stress. A RealTime-Glo MT Cell Viability Assay to monitor cell viability in real time of continues cell culture during 40 hours of compound treatment was used to screen Tox21 10K library compounds in Hek293 cells. The RealTime-Glo MT Cell Viability Assay is a nonlytic, homogeneous, bioluminescent method to measure cell viability in real time using a simple, plate-based method. The assay involves adding NanoLuc luciferase and a cell-permeant prosubstrate to cells in culture. Viable cells reduce the proprietary prosubstrate to generate a substrate for NanoLuc luciferase. This substrate diffuses from cells into the surrounding culture medium, where it is rapidly used by the NanoLuc Enzyme to produce a luminescent signal. The signal correlates with the number of viable cells, making the assay well suited for cytotoxicity studies.
Tox21 Assay Protocol Summary: The mixture of Hek293 cell suspension and reagents were dispensed at 600cells/6 ul/well in 1536-well tissue culture treated black solid bottom plates using a Multidrop dispenser. After the assay plates were incubated at a 37 C/5% CO2 incubator for 5 hours, 23 nL of compounds dissolved in DMSO, positive and negative controls was transferred to the assay plate by a pintool work station. The plates were incubated at 37 C for 40 hours. The luminescence intensity were measured at 0h, 8h, 16h, 24h, 32h and 40h time points using ViewLux plate reader during compound treatment.
% is set by controls: 0 for no effect and ±100 for the full control effect; potency is the fitted concentration of half-maximal effect.

SMILES	Potency	activity change, negative = cytotoxicity
[Cl][Hg][c]1ccccc1	1.95 µM (active)	
CCCCCON=O		-7.07%
CCOC(=O)Cc1ccccc1		2.48%
CC(=O)[O][Sn]([c]1ccccc1)([c]1ccccc1)[c]1ccccc1	0.123 µM (active)	
C[C@@H]1CC2=CC(=O)CC[C@@H]2[C@H]2CC[C@@]3(C)[C@@H](CC[C@]3(C)O)[C@@H]21		-19.7% [at 35.3 µM]
CCCCC(CC)COC(=O)c1ccccc1C(=O)OCC(CC)CCCC (stereo not given)		1.79%
BrCCCBr		2.91%
O=[N+]([O-])c1ccc(Cl)c(Cl)c1Cl		-24.4%
O=S1OCC2C(CO1)C1(Cl)C(Cl)=C(Cl)C2(Cl)C1(Cl)Cl (stereo not given)	43.6 µM (active)	
ClCBr		4.23%
C=CCBr		2.56%
Clc1ccc(C(Cl)(Cl)Cl)cc1Cl	30.2 µM (active)	
O=S(=O)(O)F		1.58%
CN=C=O		3.35%
CC(C)NCC(O)c1ccccc1Cl (stereo not given)		0.291% [at 35.3 µM]
Fc1ccc(C(OCCN2CCN(CCCc3ccccc3)CC2)c2ccc(F)cc2)cc1	16.9 µM (active)	
CC(Cl)CCl (stereo not given)		-2.9%
CC(=O)[O-].CC(=O)[O-].CC(=O)[O-].[Sb+3]		-4.44% [at 2.72 µM]
CC(C)C(Br)C(=O)NC(N)=O (stereo not given)		4.05% [at 35.3 µM]
Cc1ccc([N+](=O)[O-])[c]2c1[O][Hg]2	3.79 µM (active)	

SMILES	Potency	activity change, negative = cytotoxicity
O.O.O.O=C([O-])[C@H]([O-])[C@@H]([O-])C(=O)[O-].O=C([O-])[C@H]([O-])[C@@H]([O-])C(=O)[O-].[K+].[K+].[Sb+3].[Sb+3]		-8.1%
[O]=[Cr][O][Cr]=[O]		17.5%
CNC(C)(C)Cc1ccccc1		-0.114% [at 35.3 µM]
O=C(N[C@@H]1N=C(c2ccccc2F)c2cccc3c2N(CC3)C1=O)c1cc2ccccc2[nH]1		-7.31% [at 35.3 µM]
CC(Cc1ccccc1)N(C)Cc1ccco1 (stereo not given)		2.39% [at 35.3 µM]
CCCC[N+]1(C)CCCC1 (tested in a mixture with another compound)		5.51%
Nc1ccc(Cl)cc1C(=O)c1ccccc1F		-4.26% [at 35.3 µM]
O=[N+]([O-])c1ccc(CCl)cc1		-7.56%
CCC1(CC)C(=O)N=C(O)NC1=O		-2.8%
COP(=S)(NC(C)C)Oc1ccc(C)cc1[N+](=O)[O-] (stereo not given)		-26.6%
O=C1C2(Cl)C3(Cl)C4(Cl)C(Cl)(Cl)C5(Cl)C3(Cl)C1(Cl)C5(Cl)C24Cl (stereo not given)	34.1 µM (active) and 46.9 µM (active)	
[F][Sn]([c]1ccccc1)([c]1ccccc1)[c]1ccccc1	1.74 µM (active)	
Clc1c(Cl)c(Cl)c(Cl)c(Cl)c1Cl		4.5% [at 6.97 µM]
CCN(CC)C(=S)S	inactive	
CC[N+]1(CC)CCC(OC(=O)C(O)(c2ccccc2)c2ccccc2)C1 (stereo not given)		12.4% [at 35.3 µM]
N#CC(C#N)=NNc1cccc(Cl)c1		-16.5%
COC(=O)/C=C(\C)OP(=O)(OC)OC		0.783%
ClC(Cl)C(Cl)(Cl)Cl		1.89%
O=C(O)CCCCCCNC1c2ccccc2CCc2ccccc21		8.88% [at 35.3 µM]
O=C(CCCCl)c1ccc(F)cc1		1.96% [at 35.3 µM]

Source: PubChem BioAssay (Tox21)
